Assay results as given in the supplement of paper PMC3342239.
Structures can show the parent of a compound that is named as a salt.

Test system: Saccharomyces cerevisiae
Assay: fraction of cells in G1 phase (DNA content, flow cytometry); higher = more cells with unreplicated DNA (G1 delay)
Details: temperature: 30 C; YPD; JTY2953 pdr5 snq2 (sensitized); drug added to: cultures diluted from stationary phase; 6-7 h
Procedure, shortened: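 S. cerevisiae in YPD at 30°C was dosed with library drugs, using a final 20 µg/ml for sensitized JTY2953 diluted 1∶200 from overnight and fixed at 6–7 h, or dosing dividing JTY2953 (fixed at 6 h) and BY4741 (fixed at 4.33 h). Ethanol-fixed, SYTOX Green-stained cells were read by flow cytometry (10,000 events). The G1 fraction is taken as the Dean-Jett-Fox G1 peak area divided by the G1 and G2/M areas combined.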

Compound	fraction of cells in G1 phase
Cc1ccc(S(=O)(=O)NC(=O)NN2CCCCCC2)cc1 [Tolazamide] (64.2249 µM)	0.516
CC1CNc2c(cccc2S(=O)(=O)N[C@@H](CCCNC(=N)N)C(=O)N2CC[C@@H](C)C[C@@H]2C(=O)O)C1 (some centres not stated) [Argatroban] (39.3202 µM)	0.487
COCCc1ccc(OCC(O)CNC(C)C)cc1 (configuration not stated) [Metoprolol tartrate] (74.8023 µM)	0.491
C[C@H](N[C@@H](CCc1ccccc1)C(=O)O)C(=O)N1CCC[C@H]1C(=O)O [Enalaprilat] (57.4049 µM)	0.491
COc1cc2nc(N3CCN(C(=O)C4CCCO4)CC3)nc(N)c2cc1OC (configuration not stated) [Terazosin HCl] (51.6206 µM)	0.504
COc1ccc(C(=O)NCc2ccc(OCCN(C)C)cc2)cc1OC [Itopride HCl] (55.7972 µM)	0.501
Cc1ccc(S(=O)(=O)NC(=O)NN2CC3CCCC3C2)cc1 (configuration not stated) [Gliclazide] (61.8397 µM)	0.51
CN1C(C(=O)Nc2ccccn2)=C(O)c2ccccc2S1(=O)=O [Piroxicam] (60.3587 µM)	0.505
NC(CO)C(=O)NNCc1ccc(O)c(O)c1O (configuration not stated) [Benserazide HCl] (77.7459 µM)	0.514
CCN(CC)CCNC(=O)c1cc(Cl)c(N)cc1OC [Metoclopramide HCl] (66.7104 µM)	0.493
O=C(c1ccc(OCCN2CCCCC2)cc1)c1c(-c2ccc(O)cc2)sc2cc(O)ccc12 [Raloxifene HCl] (42.2301 µM)	0.508
CCOc1nc2cccc(C(=O)O)c2n1Cc1ccc(-c2ccccc2-c2nnn[nH]2)cc1 [Candesartan] (45.4065 µM)	0.506
